# From paper PMC7862700, “An all-to-all approach to the identification of sequence-specific readers for epigenetic DNA modifications on cytosine”
# What was measured:
# Assay in all cases: DAPPL (digital affinity profiling via proximity ligation, sequencing); 10 mM Tris-HCl pH 7.5, 50 mM NaCl, 1 mM DTT, 4% glycerol, room temperature, 30 min; GST-TFs on glutathione beads, 16-mer random dsDNA library, 0.1% formaldehyde crosslink after washing; high values mean tight binding
# FLI1 = target: T1, FLI1 (Homo sapiens, UniProt Q01543 1-452); details: protein: recombinant; tags: N-terminal GST; dsDNA, one strand shown
# T1 sequence: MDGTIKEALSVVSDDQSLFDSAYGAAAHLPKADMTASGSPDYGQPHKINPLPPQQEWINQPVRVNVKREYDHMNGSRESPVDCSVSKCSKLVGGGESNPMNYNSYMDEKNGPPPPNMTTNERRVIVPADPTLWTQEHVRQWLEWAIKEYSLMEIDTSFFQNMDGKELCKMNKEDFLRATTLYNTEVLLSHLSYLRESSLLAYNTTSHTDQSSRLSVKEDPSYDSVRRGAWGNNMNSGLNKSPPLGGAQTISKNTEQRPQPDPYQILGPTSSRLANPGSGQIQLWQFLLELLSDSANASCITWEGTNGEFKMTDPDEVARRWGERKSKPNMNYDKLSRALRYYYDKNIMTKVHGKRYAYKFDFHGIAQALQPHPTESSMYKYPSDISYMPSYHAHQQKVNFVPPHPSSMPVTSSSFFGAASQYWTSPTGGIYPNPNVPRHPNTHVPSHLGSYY
# Method in brief: (§1)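 GST fusions of human transcription factors were expressed in yeast and captured with glutathione beads. Once given DNA barcodes and pooled alongside a tag-only sample, they were incubated for 30 min at room temperature with 200 nmole of a random double-stranded 16-mer DNA library in Tris/NaCl/DTT/glycerol buffer, then washed, crosslinked (0.1% formaldehyde), proximity-ligated, PCR-amplified and sequenced on an Illumina NextSeq500. The binding signal of each hexamer is its read frequency for a factor divided by its frequency for the tag-only sample.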
# ELK1 = target: T2, ELK1 (Homo sapiens, UniProt P19419 1-428); details: protein: recombinant; tags: N-terminal GST; dsDNA, one strand shown
# T2 sequence: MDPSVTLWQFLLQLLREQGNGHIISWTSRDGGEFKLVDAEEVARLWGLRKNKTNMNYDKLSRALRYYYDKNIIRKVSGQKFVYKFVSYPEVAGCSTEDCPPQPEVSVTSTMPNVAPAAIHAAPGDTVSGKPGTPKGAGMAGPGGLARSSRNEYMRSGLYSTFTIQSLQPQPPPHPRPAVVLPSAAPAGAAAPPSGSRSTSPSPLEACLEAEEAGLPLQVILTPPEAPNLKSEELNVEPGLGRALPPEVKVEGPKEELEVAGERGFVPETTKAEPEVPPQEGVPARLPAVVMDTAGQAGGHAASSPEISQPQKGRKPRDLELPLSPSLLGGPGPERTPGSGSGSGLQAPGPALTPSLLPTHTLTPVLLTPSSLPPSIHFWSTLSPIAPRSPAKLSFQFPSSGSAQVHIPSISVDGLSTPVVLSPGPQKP
# Method in brief: as §1
# GABPA = target: T3, GABPA (Homo sapiens, UniProt Q06546 1-454); details: protein: recombinant; tags: N-terminal GST; dsDNA, one strand shown
# T3 sequence: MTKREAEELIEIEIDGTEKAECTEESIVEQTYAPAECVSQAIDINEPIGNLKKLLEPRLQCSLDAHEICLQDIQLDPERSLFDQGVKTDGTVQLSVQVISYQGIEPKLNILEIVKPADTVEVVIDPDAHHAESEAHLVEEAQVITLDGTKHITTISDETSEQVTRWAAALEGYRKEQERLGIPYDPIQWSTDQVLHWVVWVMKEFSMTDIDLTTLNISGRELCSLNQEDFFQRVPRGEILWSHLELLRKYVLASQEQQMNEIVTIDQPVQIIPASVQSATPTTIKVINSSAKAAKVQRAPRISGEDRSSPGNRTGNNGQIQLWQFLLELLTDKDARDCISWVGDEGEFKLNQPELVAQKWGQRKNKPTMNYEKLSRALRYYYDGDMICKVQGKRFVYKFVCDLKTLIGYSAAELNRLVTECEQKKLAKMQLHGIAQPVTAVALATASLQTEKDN
# Method in brief: as §1
# ERG = target: T4, ERG (Homo sapiens, UniProt P11308 1-479); details: protein: recombinant; tags: N-terminal GST; dsDNA, one strand shown
# T4 sequence: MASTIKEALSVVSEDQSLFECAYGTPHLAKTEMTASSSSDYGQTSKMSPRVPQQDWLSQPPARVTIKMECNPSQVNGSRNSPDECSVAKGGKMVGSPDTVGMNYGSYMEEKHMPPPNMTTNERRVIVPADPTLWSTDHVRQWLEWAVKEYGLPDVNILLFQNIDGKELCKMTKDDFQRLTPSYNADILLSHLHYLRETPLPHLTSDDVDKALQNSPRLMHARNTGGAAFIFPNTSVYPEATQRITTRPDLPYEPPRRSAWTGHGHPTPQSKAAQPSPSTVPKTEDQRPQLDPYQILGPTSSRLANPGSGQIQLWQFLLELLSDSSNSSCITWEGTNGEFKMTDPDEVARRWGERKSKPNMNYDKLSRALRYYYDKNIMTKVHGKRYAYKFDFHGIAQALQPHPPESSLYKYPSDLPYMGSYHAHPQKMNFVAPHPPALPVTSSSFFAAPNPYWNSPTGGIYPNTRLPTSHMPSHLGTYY
# Method in brief: as §1
# ELF1 = ELF1 (Homo sapiens, UniProt P32519 1-619); details: protein: recombinant; tags: N-terminal GST; dsDNA, one strand shown
# Method in brief: as §1
# EHF = target: T5, EHF (Homo sapiens, UniProt Q9NZC4 1-300); details: protein: recombinant; tags: N-terminal GST; dsDNA, one strand shown
# T5 sequence: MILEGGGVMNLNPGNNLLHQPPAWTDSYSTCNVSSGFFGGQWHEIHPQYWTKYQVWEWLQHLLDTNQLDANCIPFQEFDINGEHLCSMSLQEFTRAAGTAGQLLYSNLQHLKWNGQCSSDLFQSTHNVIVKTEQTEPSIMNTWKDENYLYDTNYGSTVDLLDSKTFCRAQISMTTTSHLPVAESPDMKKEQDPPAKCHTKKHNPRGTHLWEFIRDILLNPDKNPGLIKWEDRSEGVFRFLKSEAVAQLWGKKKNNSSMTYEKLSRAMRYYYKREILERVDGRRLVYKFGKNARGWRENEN
# Method in brief: as §1
# SPI1 = SPI1 (Homo sapiens, UniProt P17947 1-270); details: protein: recombinant; tags: N-terminal GST; dsDNA, one strand shown
# Method in brief: as §1
# SPIB = SPIB (Homo sapiens, UniProt Q01892 1-262); details: protein: recombinant; tags: N-terminal GST; dsDNA, one strand shown
# Method in brief: as §1
# ELK3 = target: T6, ELK3 (Homo sapiens, UniProt P41970 1-407); details: protein: recombinant; tags: N-terminal GST; dsDNA, one strand shown
# T6 sequence: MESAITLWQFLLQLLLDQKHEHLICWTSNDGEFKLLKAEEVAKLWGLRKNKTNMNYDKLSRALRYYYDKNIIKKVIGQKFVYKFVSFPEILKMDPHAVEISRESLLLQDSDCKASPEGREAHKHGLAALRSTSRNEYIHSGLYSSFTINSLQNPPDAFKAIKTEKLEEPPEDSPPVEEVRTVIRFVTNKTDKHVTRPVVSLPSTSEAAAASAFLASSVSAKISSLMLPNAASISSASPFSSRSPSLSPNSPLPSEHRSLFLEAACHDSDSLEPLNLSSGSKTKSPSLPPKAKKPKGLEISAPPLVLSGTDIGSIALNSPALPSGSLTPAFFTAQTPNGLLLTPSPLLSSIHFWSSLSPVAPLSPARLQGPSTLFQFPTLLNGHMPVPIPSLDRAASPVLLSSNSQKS
# Method in brief: as §1
# FEV = target: T7, FEV (Homo sapiens, UniProt Q99581 1-238); details: protein: recombinant; tags: N-terminal GST; dsDNA, one strand shown
# T7 sequence: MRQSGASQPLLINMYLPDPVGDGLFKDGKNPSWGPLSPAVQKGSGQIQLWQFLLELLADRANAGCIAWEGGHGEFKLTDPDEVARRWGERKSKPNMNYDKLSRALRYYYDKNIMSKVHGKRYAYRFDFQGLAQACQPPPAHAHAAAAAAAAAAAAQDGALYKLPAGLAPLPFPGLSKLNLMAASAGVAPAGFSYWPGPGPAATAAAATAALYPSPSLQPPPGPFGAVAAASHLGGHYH
# Method in brief: as §1
# ETV5 = ETV5 (Homo sapiens, UniProt P41161 1-510); details: protein: recombinant; tags: N-terminal GST; dsDNA, one strand shown
# Method in brief: as §1
# HSF1 = HSF1 (Homo sapiens, UniProt Q00613 1-529); details: protein: recombinant; tags: N-terminal GST; chain copies: 3; dsDNA, one strand shown
# Method in brief: as §1
# SPIC = target: T8, SPIC (Homo sapiens, UniProt Q8N5J4 1-248); details: protein: recombinant; tags: N-terminal GST; dsDNA, one strand shown
# T8 sequence: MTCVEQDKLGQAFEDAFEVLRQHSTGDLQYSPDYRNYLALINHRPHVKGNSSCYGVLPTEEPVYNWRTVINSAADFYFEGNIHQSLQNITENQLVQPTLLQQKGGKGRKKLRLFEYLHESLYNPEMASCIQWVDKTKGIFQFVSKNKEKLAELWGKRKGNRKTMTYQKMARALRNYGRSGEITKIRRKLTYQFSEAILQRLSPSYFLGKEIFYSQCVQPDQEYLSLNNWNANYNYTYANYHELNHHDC
# Method in brief: as §1
# ELF4 = ELF4 (Homo sapiens, UniProt Q99607 1-663); details: protein: recombinant; tags: N-terminal GST; dsDNA, one strand shown
# Method in brief: as §1
# ELK4 = target: T9, ELK4 (Homo sapiens, UniProt P28324-2 1-405); details: protein: recombinant; tags: N-terminal GST; dsDNA, one strand shown
# T9 sequence: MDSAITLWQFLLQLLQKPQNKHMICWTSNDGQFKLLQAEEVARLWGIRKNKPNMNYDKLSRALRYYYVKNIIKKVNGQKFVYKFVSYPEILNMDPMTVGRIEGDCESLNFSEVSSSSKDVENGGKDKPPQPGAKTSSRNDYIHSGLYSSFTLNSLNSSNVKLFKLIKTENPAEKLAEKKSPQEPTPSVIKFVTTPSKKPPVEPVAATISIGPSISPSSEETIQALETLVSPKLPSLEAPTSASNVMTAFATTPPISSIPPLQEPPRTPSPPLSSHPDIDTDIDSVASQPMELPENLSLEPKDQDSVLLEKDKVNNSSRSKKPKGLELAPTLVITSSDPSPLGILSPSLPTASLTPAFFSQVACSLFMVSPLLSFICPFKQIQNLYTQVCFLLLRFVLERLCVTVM
# Method in brief: as §1
# ETV2 = target: T10, ETV2 (Homo sapiens, UniProt O00321 1-342); details: protein: recombinant; tags: N-terminal GST; dsDNA, one strand shown
# T10 sequence: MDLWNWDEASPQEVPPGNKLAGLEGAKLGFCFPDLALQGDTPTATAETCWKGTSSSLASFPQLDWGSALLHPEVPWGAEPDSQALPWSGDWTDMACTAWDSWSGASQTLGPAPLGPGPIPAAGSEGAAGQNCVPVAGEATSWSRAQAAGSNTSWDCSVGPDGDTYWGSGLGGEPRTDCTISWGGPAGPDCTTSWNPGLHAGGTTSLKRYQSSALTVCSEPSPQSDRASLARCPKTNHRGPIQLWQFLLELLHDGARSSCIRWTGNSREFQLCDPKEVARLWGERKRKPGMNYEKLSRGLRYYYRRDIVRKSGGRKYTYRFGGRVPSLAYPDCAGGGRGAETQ
# Method in brief: as §1
# ELF3 = target: T11, ELF3 (Homo sapiens, UniProt P78545 1-371); details: protein: recombinant; tags: N-terminal GST; dsDNA, one strand shown
# T11 sequence: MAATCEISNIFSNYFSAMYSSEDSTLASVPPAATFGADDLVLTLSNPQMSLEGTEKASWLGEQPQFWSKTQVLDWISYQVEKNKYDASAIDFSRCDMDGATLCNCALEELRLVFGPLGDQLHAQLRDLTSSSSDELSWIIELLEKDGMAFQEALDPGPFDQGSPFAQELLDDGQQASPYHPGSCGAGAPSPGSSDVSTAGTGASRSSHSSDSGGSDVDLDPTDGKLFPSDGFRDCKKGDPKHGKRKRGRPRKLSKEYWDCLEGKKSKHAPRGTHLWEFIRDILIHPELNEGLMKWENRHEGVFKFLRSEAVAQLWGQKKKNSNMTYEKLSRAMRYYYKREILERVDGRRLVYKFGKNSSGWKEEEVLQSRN
# Method in brief: as §1
# CRX = CRX (Homo sapiens, UniProt O43186 1-299); details: protein: recombinant; tags: N-terminal GST; dsDNA, one strand shown
# Method in brief: as §1
# ETV1 = ETV1 (Homo sapiens, UniProt P50549 1-477); details: protein: recombinant; tags: N-terminal GST; dsDNA, one strand shown
# Method in brief: as §1
# Chain of ETV1 (P50549 whole entry): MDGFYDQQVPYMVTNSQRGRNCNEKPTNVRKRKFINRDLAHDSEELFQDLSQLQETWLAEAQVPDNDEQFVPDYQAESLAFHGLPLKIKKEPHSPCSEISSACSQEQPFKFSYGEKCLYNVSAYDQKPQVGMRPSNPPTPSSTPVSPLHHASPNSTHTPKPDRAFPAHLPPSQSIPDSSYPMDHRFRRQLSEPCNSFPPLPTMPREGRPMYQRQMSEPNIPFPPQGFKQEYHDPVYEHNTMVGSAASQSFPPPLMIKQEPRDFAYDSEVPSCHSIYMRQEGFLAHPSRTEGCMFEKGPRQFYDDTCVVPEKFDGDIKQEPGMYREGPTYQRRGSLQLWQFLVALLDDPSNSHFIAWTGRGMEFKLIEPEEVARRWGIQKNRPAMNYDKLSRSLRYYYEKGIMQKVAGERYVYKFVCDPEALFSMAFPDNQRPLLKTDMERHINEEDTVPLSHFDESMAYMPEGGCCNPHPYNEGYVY
# Chain of SPIB (Q01892 whole entry): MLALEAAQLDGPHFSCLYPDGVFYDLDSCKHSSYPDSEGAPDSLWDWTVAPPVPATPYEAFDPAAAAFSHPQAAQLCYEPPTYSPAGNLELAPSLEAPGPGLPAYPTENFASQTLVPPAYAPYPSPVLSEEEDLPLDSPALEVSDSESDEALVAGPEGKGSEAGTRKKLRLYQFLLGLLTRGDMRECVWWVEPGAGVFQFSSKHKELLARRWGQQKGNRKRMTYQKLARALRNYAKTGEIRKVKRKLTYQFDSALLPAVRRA
# Chain of ELF4 (Q99607 whole entry): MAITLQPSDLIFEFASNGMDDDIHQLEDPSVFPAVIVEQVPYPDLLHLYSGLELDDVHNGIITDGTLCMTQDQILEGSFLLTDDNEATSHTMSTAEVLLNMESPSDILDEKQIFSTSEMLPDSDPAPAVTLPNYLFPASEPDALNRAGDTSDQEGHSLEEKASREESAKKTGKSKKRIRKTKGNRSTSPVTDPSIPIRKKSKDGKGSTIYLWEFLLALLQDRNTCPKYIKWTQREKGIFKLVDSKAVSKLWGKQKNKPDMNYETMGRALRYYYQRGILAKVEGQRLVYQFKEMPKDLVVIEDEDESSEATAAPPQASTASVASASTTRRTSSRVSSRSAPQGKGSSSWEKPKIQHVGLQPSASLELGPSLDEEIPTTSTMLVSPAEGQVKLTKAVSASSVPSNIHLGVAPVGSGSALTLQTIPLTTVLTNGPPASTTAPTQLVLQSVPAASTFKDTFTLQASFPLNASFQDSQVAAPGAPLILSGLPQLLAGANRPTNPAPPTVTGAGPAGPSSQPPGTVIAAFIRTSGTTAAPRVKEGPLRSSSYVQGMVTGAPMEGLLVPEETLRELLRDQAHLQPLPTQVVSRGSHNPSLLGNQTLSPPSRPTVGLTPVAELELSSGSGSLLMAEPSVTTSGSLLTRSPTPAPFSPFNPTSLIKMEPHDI
# Chain of HSF1 (Q00613 whole entry): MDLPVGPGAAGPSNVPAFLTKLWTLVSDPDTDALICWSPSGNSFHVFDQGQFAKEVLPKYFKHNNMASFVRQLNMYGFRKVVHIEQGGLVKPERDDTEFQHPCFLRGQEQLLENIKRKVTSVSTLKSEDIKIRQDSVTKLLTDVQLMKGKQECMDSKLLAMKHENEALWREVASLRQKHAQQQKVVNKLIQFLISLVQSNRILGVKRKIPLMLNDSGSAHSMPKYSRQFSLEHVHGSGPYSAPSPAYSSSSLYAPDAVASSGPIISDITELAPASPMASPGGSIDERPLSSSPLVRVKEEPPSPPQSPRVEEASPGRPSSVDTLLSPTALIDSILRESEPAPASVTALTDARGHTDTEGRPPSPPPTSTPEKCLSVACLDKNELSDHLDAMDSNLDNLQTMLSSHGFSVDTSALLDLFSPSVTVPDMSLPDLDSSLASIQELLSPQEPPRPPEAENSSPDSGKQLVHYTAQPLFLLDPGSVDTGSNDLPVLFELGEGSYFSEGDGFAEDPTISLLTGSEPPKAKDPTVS
# Chain of CRX (O43186 whole entry): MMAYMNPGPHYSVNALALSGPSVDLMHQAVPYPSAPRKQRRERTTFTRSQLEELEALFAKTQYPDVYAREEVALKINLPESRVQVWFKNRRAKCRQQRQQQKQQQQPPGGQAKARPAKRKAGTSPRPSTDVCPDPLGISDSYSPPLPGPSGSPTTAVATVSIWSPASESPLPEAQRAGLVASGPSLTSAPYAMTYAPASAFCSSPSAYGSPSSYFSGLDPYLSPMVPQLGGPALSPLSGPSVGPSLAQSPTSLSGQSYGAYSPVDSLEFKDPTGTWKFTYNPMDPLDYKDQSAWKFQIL
# Chain of ELF1 (P32519 whole entry): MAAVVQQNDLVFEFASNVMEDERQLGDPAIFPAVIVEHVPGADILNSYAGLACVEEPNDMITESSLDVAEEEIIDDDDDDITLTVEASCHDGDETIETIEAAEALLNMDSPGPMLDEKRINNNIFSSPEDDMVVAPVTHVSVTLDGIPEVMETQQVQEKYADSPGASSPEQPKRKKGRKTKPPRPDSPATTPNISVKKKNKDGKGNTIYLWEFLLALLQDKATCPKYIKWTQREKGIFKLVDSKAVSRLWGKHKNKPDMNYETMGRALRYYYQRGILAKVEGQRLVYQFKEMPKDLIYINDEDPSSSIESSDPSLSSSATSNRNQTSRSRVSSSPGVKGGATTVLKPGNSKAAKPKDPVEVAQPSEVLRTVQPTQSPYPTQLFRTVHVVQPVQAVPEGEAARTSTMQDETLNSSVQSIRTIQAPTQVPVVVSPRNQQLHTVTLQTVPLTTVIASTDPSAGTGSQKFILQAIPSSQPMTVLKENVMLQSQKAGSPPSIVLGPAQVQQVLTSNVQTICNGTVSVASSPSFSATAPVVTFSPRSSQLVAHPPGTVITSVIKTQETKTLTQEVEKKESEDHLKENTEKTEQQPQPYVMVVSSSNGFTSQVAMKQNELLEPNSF
# Chain of ETV5 (P41161 whole entry): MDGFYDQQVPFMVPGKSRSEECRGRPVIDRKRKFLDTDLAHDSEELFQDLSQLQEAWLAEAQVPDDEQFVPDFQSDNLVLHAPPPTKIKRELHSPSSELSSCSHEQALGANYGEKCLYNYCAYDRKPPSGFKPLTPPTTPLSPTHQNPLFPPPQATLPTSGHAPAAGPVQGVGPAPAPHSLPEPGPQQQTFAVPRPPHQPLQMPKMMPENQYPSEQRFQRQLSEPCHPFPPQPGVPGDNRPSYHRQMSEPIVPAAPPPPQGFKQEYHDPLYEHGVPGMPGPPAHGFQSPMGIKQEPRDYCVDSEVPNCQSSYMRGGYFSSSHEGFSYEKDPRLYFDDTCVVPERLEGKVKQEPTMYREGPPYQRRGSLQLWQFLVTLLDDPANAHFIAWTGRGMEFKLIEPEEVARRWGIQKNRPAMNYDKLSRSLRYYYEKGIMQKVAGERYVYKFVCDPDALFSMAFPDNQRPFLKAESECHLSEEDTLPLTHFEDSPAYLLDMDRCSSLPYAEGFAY
sequence,measurement,setting,value
ACCATA,binding signal,FLI1,"1.2 fold enrichment (6-mer frequency, TF over GST control)"
same,binding signal,ELK1,"1.16 fold enrichment (6-mer frequency, TF over GST control)"
same,binding signal,GABPA,"1.12 fold enrichment (6-mer frequency, TF over GST control)"
same,binding signal,ERG,"1.19 fold enrichment (6-mer frequency, TF over GST control)"
same,binding signal,ELF1,"1.16 fold enrichment (6-mer frequency, TF over GST control)"
same,binding signal,EHF,"1.12 fold enrichment (6-mer frequency, TF over GST control)"
same,binding signal,SPI1,"1.13 fold enrichment (6-mer frequency, TF over GST control)"
same,binding signal,SPIB,"1.19 fold enrichment (6-mer frequency, TF over GST control)"
same,binding signal,ELK3,"1.22 fold enrichment (6-mer frequency, TF over GST control)"
same,binding signal,FEV,"1.17 fold enrichment (6-mer frequency, TF over GST control)"
same,binding signal,ETV5,"1.21 fold enrichment (6-mer frequency, TF over GST control)"
same,binding signal,HSF1,"1.08 fold enrichment (6-mer frequency, TF over GST control)"
same,binding signal,SPIC,"1.22 fold enrichment (6-mer frequency, TF over GST control)"
same,binding signal,ELF4,"1.21 fold enrichment (6-mer frequency, TF over GST control)"
same,binding signal,ELK4,"1.31 fold enrichment (6-mer frequency, TF over GST control)"
same,binding signal,ETV2,"1.17 fold enrichment (6-mer frequency, TF over GST control)"
same,binding signal,ELF3,"1.14 fold enrichment (6-mer frequency, TF over GST control)"
same,binding signal,CRX,"1.14 fold enrichment (6-mer frequency, TF over GST control)"
same,binding signal,ETV1,"1.09 fold enrichment (6-mer frequency, TF over GST control)"
